Shown are actives, neighbours in structure and some others; about 9.2% of the full set was active somewhere.
Rab9 promoter act: qHTS Assay for Rab9 Promoter Activators; Huh7 Rab9 promoter-luciferase reporter, luminescence, 24 h; Potency, µM (highest dose often 9.22 µM), for inactives: top-dose activation, negative = inhibition, usual class: activators; actives 2.8% (n = 320,000); note: % of control where 0% means no effect; nearly all actives have a fitted effect of over 60% in size
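Stable Rab9-luc Huh7, 1500 cells/well, 2 h settle; cmpd in DMSO, 24 h, 37 °C/5% CO2; luciferase reagent 10 min RT; luminescence.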
FLuc modulator: qHTS profiling assay for firefly luciferase inhibitor/activator using purifed enzyme and Km concentrations of substrates (counterscreen for miR-21 project); purified FLuc, Km substrates, luminescence inhibition; AID 588342, 2011; actives 6.9% (n = 360,000); Luciferin 4-monooxygenase (Photinus pyralis), P08659; Potency, µM (series often up to 57.5 µM), without a hit: at the top dose activity change, negative = inhibition, hits mostly inhibitors;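 note: plate controls were vehicle for no effect and reference inhibitor for full effect; nearly all actives have a fitted effect of over 55% in size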
Target sequence (P08659 whole entry, looked up): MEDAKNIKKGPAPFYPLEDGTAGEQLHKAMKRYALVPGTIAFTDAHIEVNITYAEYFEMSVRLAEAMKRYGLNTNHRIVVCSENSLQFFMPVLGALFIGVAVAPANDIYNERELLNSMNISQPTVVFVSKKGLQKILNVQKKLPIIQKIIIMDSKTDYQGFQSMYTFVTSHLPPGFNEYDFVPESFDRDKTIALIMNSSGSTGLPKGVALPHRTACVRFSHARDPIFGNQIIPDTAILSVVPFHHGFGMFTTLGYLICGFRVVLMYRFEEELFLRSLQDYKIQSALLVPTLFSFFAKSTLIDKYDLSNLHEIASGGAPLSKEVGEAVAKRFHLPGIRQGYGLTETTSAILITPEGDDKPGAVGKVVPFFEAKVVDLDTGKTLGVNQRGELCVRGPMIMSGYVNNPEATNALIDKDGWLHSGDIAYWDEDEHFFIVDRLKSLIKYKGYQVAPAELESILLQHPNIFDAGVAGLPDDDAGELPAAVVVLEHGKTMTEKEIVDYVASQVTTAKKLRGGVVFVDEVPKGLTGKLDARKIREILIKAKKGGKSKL
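Purified P. pyralis luciferase, 10 nM final, with Km-level 10 uM D-luciferin and 10 uM ATP in 50 mM Tris acetate pH 7.5, 10 mM Mg acetate, 0.01% Tween-20, 0.05% BSA; 6-point qHTS titration about 60 µM downward; luminescence read.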
ELG1 repair inh: qHTS screen for small molecules that inhibit ELG1-dependent DNA repair in human embryonic kidney (HEK293T) cells expressing luciferase-tagged ELG1. actives 2.3% (n = 330,000). HEK293T ELG1-luciferase reporter, luminescence, 16 h; DNA damage induced by 5-fluorouridine. Potency, µM (series often up to 46.1 µM), inactives show at the highest dose activity change, negative = inhibition, usual class: inhibitors; note: % is set by controls: 0 for no effect and ±100 for the full control effect; nearly all actives have a fitted effect of over 55% in size
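5-Fluorouridine DNA damage + compound/DMSO, 2,000 cells/well, 16 h, 37 °C/5% CO2. ONE-Glo, 30 min RT, luminescence. Readout = decrease in reporter signal.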
NPC1 prom act: qHTS Assay for NPC1 Promoter Activators. Huh7 NPC1 promoter luciferase reporter, 24 h. Potency, µM (doses to about 9.22 µM), for inactives: top-dose activation, most hits filed as activators. actives 2.4% (n = 320,000); note: % of control where 0% means no effect; nearly all actives have a fitted effect of over 60% in size
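Cells: Huh7 expressing luciferase under the NPC1 promoter, 1500/well. Seeded 2 h, compound added, incubated 24 h at 37 °C. Luciferase reagent, 10 min ambient, then luminescence.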
SMN2 splice up: qHTS Assay for Enhancers of SMN2 Splice Variant Expression; Potency, µM (top dose mostly 46.1 µM), inactives show top-dose activity change, positive = activation, most hits filed as activators; HEK293 SMN2-luciferase splicing reporter, luminescence, 30-36 h; actives 2.8% (n = 210,000); AID 1458, 2008; note: % of control where 0% means no effect; nearly all actives have a fitted effect of over 55% in size
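HEK293 cells carry an SMN2 minigene-luciferase reporter in which exon 7 inclusion puts luciferase in frame. Cells were seeded at 2000 cells/well, attached for 10-12 hours, then exposed to compounds for 30-36 hours at 37C before ONE-Glo luminescence.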
ELG1 genotoxic: qHTS screen for small molecules that induce genotoxicity in human embryonic kidney (HEK293T) cells expressing luciferase-tagged ELG1 | actives 1.3% (n = 330,000) | HEK293T ELG1-luciferase reporter, luminescence, 16 h | Potency, µM (doses to about 46 µM), inactives show at the top dose activity change, positive = activation, hits mostly activators; note: % of control where 0% means no effect; nearly all actives have a fitted effect of over 60% in size
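Step 1: seed 2,000 HEK293T ELG1-luciferase cells per well. Step 2: add compound or DMSO, incubate 16 hr at 37 °C. Step 3: ONE-Glo, 30 min at room temperature, read luminescence.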
* marks the source's active call; other numbers are inactive results; u = inconclusive; x = no result shown. Calls come from the whole dose curve; as a rule, active = well fitted curve in the direction sought with a large enough effect; inconclusive = small, poorly fitted or top-dose-only effect, or another doubt; inactive = no such curve, though single readings can be large; an effect the other way counts as inactive or inconclusive. Potency is the fitted concentration of half-maximal effect.

SMILES	Rab9 promoter act	FLuc modulator	ELG1 repair inh	NPC1 prom act	SMN2 splice up	ELG1 genotoxic
O=C(NCCCCc1ccccc1)Nc1ccc(F)cc1	10%	u	13%	1%	x	2%
COc1ccc(-c2cc(C)no2)cc1S(=O)(=O)Nc1cccc(C(F)(F)F)c1	x	-3%	x	x	x	x
Oc1[nH]c2ccccc2c1N=Nc1nc(Nc2ccccc2)nc(N2CCOCC2)n1	-9%	u	3.7µM*	-11%	x	-12%
CCn1cc(C(=O)NCc2ccco2)c(=O)c2cc(S(=O)(=O)N3CCC(C)CC3)ccc21	-1%	-3%	10µM*	-2%	-16%	-7%
C#CCOc1ccc(C2C(C#N)=C(N)Oc3cc(O)ccc32)cc1 (stereo not given)	0%	-2%	-15%	-1%	x	-2%
Cc1cccc(S(=O)(=O)NC(Cc2c[nH]c3ccccc23)C(=O)O)c1 (stereo not given)	-6%	0%	0%	0%	17%	-1%
Cc1ccc(-c2nc(-c3cccnc3)no2)cc1	x	1.5µM*	x	x	10µM*	x
Cc1ccc(-n2ncc3c(N4CCCCC4)ncnc32)cc1	x	0.076µM*	x	x	x	x
O=C(NCCN1CCOCC1)c1cc(-c2ccccc2Cl)on1	-8%	u	u	-2%	x	9%
COc1ccc(C(=O)Nc2ccc(Cl)c(S(=O)(=O)N3CCOCC3)c2)cc1	x	x	9.2µM*	x	x	-17%
CCn1cc(C(=O)N2CCCC(CO)(Cc3ccccc3C)C2)cn1 (stereo not given)	-2%	-1%	11%	-1%	x	4%
Nc1nc(-c2ccc(-c3ccccc3)cc2)cs1	0.4µM*	2.4µM*	u	0.79µM*	0.5µM*	u
COc1ccc(-c2nc(CS(=O)CC(=O)NCCCN3CCOCC3)c(C)o2)cc1OC (stereo not given)	-4%	-1%	19%	4%	x	2%
Cc1cccc(/C=N\Nc2cn[nH]c(=O)c2Cl)c1	21%	u	u	0%	27%	u
COC(CNC(=O)c1ccc2c3c(onc13)-c1ccccc1C2=O)OC	u	15µM*	u	u	x	u
CC(=O)c1ccc(N2CCN(c3ncnc4c3cnn4-c3cc(Cl)ccc3C)CC2)cc1	x	-4%	x	x	x	x
O=C(N/N=C/c1ccccn1)c1cc(-c2ccc3ccccc3c2)n[nH]1	-4%	7.6µM*	u	-2%	4%	-4%
COc1ccc(C(=O)c2ccc3oc(-c4ccc(OC)cc4)c(-c4ccc(O)cc4)c3c2)cc1	x	x	u	x	x	-9%
O=C(Nc1ccc(S(=O)(=O)N2CCCC2)cc1)c1cc(F)c(F)cc1Cl	-2%	-5%	15µM*	1%	x	-6%
Cc1ccc(O)c(-c2cc(C(=O)Nc3ccc(S(=O)(=O)N4CC(C)OC(C)C4)cc3)[nH]n2)c1 (stereo not given)	-15%	0%	8.2µM*	-4%	-83%	-8%
CCOc1ccc(Nc2c(S(=O)(=O)c3ccc(Cl)cc3)cnc3ccc(OCC)cc23)cc1	x	4%	x	x	-18%	x
Cc1ccc(CC(=O)c2ccc(Cl)cc2)cc1	u	4.8µM*	u	u	x	u
C=CCn1c(=S)[nH]c2nc3c(cc2c1=O)CCCC3	16%	-16%	23%	19%	-14%	16µM*
CCCCC(=O)NNC(=S)NCc1ccccc1	-2%	0%	2%	0%	-13%	0%
O=C(CCNS(=O)(=O)c1ccccc1)NNC(=O)COc1ccccc1F	x	x	29%	x	x	-1%
O=C(NCCS(=O)(=O)NCCc1ccccc1)c1ccccc1	26%	1%	u	13%	x	u
Cc1cccc(NC(=O)C2C3CCCCC32)c1 (stereo not given)	u	19µM*	u	u	x	u
CC(C)NC(=O)Nc1ccc2c(c1)C(=O)N([C@H](C)CO)C[C@H](C)[C@@H](CN(C)S(=O)(=O)c1cn(C)cn1)O2	x	x	27%	x	x	1%

Compound activity from PubChem.
